# Results as given in PubChem BioAssay (Tox21).
# Results filed as inconclusive are left out. A call without a number means that no potency is given here. The source made the active and inactive calls. Calls follow the shape of the full dose curve.
# Biological target: Muscarinic acetylcholine receptor M1 (Homo sapiens) (UniProt P11229)
# Assay: Cholinergic receptor muscarinic 1 (CHRM1) small molecule antagonists, cell-based qHTS assay (AID 1963588); also: nearly all actives have a fitted effect of over 40% in size
# Conditions: CHRM1-CHO antagonist mode, calcium flux fluorescence; series mostly up to 61.5 µM
# From the text: National Center for Advancing Translational Sciences [NCATS]
# Division of Preclinical Innovation [DPI]
# U.S. Environmental Protection Agency [EPA]
# National Institutes of Environmental Health Sciences [NIEHS]
# National Toxicology Program [NTP]
# U.S. Food and Drug Administration [FDA]
# The CHRM1 is a muscarinic receptor. This receptor plays a crucial role in learning and memory processes and has long been identified as a promising therapeutic target for the improvement of cognitive decline in Alzheimer's disease (AD). The CHRM1-CHO cell line stably expressing human muscarinic acetylcholine receptor M1 (CHRM1) can be used for screening agonists and antagonists of interactions between CHRM1 and its ligands. The CHRM1-CHO Calcium Flux Assay is a homogeneous fluorescence-based assay for detecting the intracellular calcium level using FDSS kinetic plate reader system.
# Tox21 Assay Protocol Summary:
# CHRM1-CHO cells were dispensed at 1000 cells/3uL/well in 1536-well black-clear bottom plates using a Multidrop Dispenser. After the assay plates were incubated at a 37 C/5% CO2 incubator for 18 h, 3 uL of Dye Loading Buffer was transferred to the assay plate by a Flying Reagent Dispenser. The assay plates were incubated at 37 C for 1h. For antagonist mode, 23 nL of compounds dissolved in DMSO, positive controls or DMSO only was transferred to the assay plate by a pin tool. After 5 min incubation at room temperature, 1.5 uL of acetylcholine at 50nM was added to each well. The fluorescence intensity in the plates was measured using FDSS 7000EX kinetic plate reader for 3 min at 1 sec intervals. Each test compound was measured at 15 concentrations in three independent runs.
# Potency is read from the fitted curve at half-maximal effect.
# Chain of Muscarinic acetylcholine receptor M1 (Homo sapiens) (P11229 whole entry, looked up): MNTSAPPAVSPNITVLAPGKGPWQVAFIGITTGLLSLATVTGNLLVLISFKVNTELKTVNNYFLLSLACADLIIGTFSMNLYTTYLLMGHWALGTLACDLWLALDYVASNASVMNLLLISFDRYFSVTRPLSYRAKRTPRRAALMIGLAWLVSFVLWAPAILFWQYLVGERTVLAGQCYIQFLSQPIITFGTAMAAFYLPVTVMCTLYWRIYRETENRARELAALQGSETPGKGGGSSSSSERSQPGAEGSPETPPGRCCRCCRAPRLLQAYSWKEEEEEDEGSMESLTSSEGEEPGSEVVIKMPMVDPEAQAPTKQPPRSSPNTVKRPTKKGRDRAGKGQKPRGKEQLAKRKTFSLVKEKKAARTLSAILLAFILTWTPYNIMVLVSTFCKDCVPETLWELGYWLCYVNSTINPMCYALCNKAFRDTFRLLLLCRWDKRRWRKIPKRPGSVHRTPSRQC
row,SMILES,Potency
1,CCCCCC1Nc2cc(C(F)(F)F)c(S(N)(=O)=O)cc2S(=O)(=O)N1 (stereo not given),inactive
2,Oc1cccc(Nc2ccccc2)c1,inactive
3,CC(N)=O,inactive
4,CCCOc1sc(C(=O)N2CCC(c3cc(CN)ccc3F)CC2)c(C)c1Br,inactive
5,Oc1ccccc1F,inactive
6,CCCCCCCCCCCCSC#N,inactive
7,CCN1C=CN(C)C1C (stereo not given),inactive
8,NCc1ccccc1,inactive
9,Fc1ccccc1[C@@H](F)COC1CCC(Nc2ncnc3[nH]ncc23)CC1 (stereo not given in full),inactive
10,C#C[C@]1(O)CC[C@H]2[C@@H]3CCc4cc(OC5CCCC5)ccc4[C@H]3CC[C@@]21C,inactive
11,CC(=O)c1ccc([N+](=O)[O-])cc1,inactive
12,Nc1ccc2cc(S(=O)(=O)O)cc(O)c2c1N=Nc1ccccc1C(F)(F)F,inactive
13,COC(=O)/C=C/C(C)=C\C=C\C(C)=C\C=C\C=C(C)\C=C\C=C(C)\C=C\C(=O)O,inactive
14,OC[C@H]1O[C@@H](n2cnc3c(=S)nc[nH]c32)[C@H](O)[C@@H]1O,inactive
15,S=C([S-])NCCNC(=S)[S-].S=C([S-])NCCNC(=S)[S-].[Mn+2].[Zn+2],inactive
16,COCCc1ccc(OCC2CO2)cc1 (stereo not given),inactive
17,COc1ccc(/C=C/C(=O)c2ccc(OC)cc2OC)cc1,inactive
18,CC(Oc1c(Cl)cccc1Cl)C1=NCCN1 (stereo not given),inactive
19,Oc1ccccc1-c1nnco1,inactive
20,CCCCN(CCC(=O)OCC)C(C)=O,inactive

row,SMILES,Potency
1,NNC(=O)OCc1ccccc1,inactive
2,CC(=O)Nc1ccc(S(=O)(=O)Nc2ccc([N+](=O)[O-])cc2)cc1,inactive
3,CCN(C)C(=O)Oc1cccc([C@H](C)N(C)C)c1,inactive
4,CCCCCC(C)OC(=O)COc1ccc(Cl)c2cccnc12 (stereo not given),inactive
5,CCN(CCC#N)c1ccccc1,inactive
6,CC1CN(c2ccccc2)NC1=O (stereo not given),inactive
7,C=C1CC[C@H]2C[C@@H]1C2(C)C,inactive
8,CCCC(C)CC (stereo not given),inactive
9,O=C1CCCCC1C1CCCCC1 (stereo not given),inactive
10,COc1ccc(-c2cc(=S)ss2)cc1,inactive
11,C[C@@H](NCCCc1cccc(C(F)(F)F)c1)c1cccc2ccccc12,inactive
12,CCOc1ccccc1OCC1CNCCO1 (stereo not given),inactive
13,CC(O)C#CC(C)O (stereo not given),inactive
14,COC(=O)C1=C(C)NC(C)=C(C(=O)OCC(C)=O)C1c1ccccc1[N+](=O)[O-] (stereo not given),inactive
15,CCc1ccc(O)c(C(C)(C)C)c1,37.5 µM (active)
16,Cc1ccccc1N=C(N)N=C(N)N,inactive
17,CCC(C)(C)c1cc(O)c(C(C)(C)CC)cc1O,inactive
18,COC(=O)C1=C(C)NC(C)=C(C(=O)O[C@@H]2CCCN(Cc3ccccc3)C2)[C@@H]1c1cccc([N+](=O)[O-])c1,inactive
19,Nc1ccc(Oc2ccc(N)c(N)c2)cc1,inactive
20,CC(C)NC(=O)c1ccc(C=O)cc1,inactive
